Laboratory results as given in PubChem BioAssay (NCI).
Compounds without any hit were thinned out: in the full panel of roughly 83,000, 20% have a hit.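 Cell lines were cultured in 96-well plates, exposed to a single compound concentration, and assessed for percent growth 48 hours later.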 Unmarked numbers belong to inactive results. Active and inactive are the calls of the source. How the source made its calls: active means growth percent below 10; inactive means the rest.

tested on: A549/ATCC NSCLC; experiment: NCI-60 one-dose screen, 48 h (100 = growth as untreated, 0 = no growth, -100 = all killed); conditions: 10 µM unless noted

SMILES | growth
C=CC(=O)Nc1cccc(-c2nc(SC)nc(NCc3ccccc3)c2C#N)c1 | 53.4%
COC(=O)c1ccc2oc(NC(=O)c3ccc(Nc4ccc([N+](=O)[O-])cc4C)c([N+](=O)[O-])c3)nc2c1 | 100%
COc1cc(/C=C/c2cc(/C=C/c3ccc(O)c(OC)c3)n(-c3c(Cl)cccc3Cl)c(=O)n2)ccc1O | 44.1%
CSc1nc(Nc2cccc(NC(=O)CCl)c2)c(C#N)c(-c2cccc([N+](=O)[O-])c2)n1 | 95.9%
CC(C)(C)N1CCC1CN (stereo unspecified) | 104%
Cc1ccc(NC(=O)/C=C/c2ccccc2)c(C(N)=O)c1 | 25.7%
COc1ccc(-n2nc(C)c3c(Nc4ccc(NC(=O)Nc5cccc(C(F)(F)F)c5)cc4)ncnc32)cc1 | -19.2% (active)
O=C1OCC2=C1C(c1ccncc1)c1cc3c(cc1N2CCO)OCO3 (stereo unspecified) | 98.9%
C#Cc1cccc(NC(=O)c2ccccc2NC(=O)C=C)c1 | 98.1% [8.25 µM]
CCOc1cc2ncc(C#N)c(Nc3ccc(F)c(Cl)c3)c2cc1NC(=O)CC1CCSS1 (stereo unspecified) | -75.6% (active)
CN(Cc1cc(Cl)cc(Cl)c1O)Cc1cc(Cl)cc(Cl)c1O | 61.2%
CC(=O)O[C@H]1[C@@H]2OC(=O)C(CSc3ccccc3)[C@@H]2C[C@H]2O[C@]2(C)CC/C=C(\C)CCC[C@@H]1C (stereo partly specified) | 21.2%
COc1ccc(/C=N/C2=C(C#N)C(c3ccc(N(C)C)cc3)c3ccc4ccccc4c3O2)cc1 (stereo unspecified) | 64.9%
C[n+]1ccccc1/C=C/c1ccc2cccc(O)c2n1 | 9.6% (active)
Cc1nn(-c2ccc(F)cc2)c2ncnc(Oc3ccc(NC(=O)Nc4ccc(Cl)c(C(F)(F)F)c4)cc3)c12 | 96.2%
COc1ccc(C(=O)c2sc3nc(C)cc(C)c3c2N)cc1OC | 60%
C=CC(=O)Nc1cccc(-c2nc(SC)nc(Nc3ccccc3OC)c2C#N)c1 | -6.83% (active)
Nc1nc2ncc(CCNc3ccc(C(=O)O)cc3)nc2c(=O)[nH]1 | 105%
CCCSc1ccc2nc(NC(=O)OC)[nH]c2c1 | 16.5%

SMILES | growth
CCCc1cc(=O)n2c(C(=O)Nc3ccc(F)cc3)c(C(=O)Nc3ccc(F)cc3)sc2n1 | 34.1% [30 µM]
O=C(/C=C/c1ccccc1)c1ccc(O)c(CN2CCN(c3cc4c(cc3F)c(=O)c(C(=O)O)cn4C3CC3)CC2)c1 | 17.6%
CCOC(=O)c1sc2nc(-c3cccc(OC)c3)nc(N3CCOCC3)c2c1C | 84%
CCCCCCCCCCCCC[N+](C)(C)Cc1ccccc1 | 40.5%
CCCOc1ccc2nc(NC(=O)OC)[nH]c2c1 | 12.8%
Nc1n[nH]c2ccc([C@@H]3Nc4ccc5cn[nH]c5c4[C@H]4C5CCC(C5)[C@@H]34)cc12 (stereo partly specified) | 24.4%
O=c1nc2oc3ccc4ccccc4c3cc-2s1 | 35.1%
COC(=O)c1cccc(NC(=O)c2ccc(-c3cccc(N)c3)o2)c1 | 100%
CCOC(=O)c1c(C)oc2ncnc(N3CCN(C(=S)Nc4ccccc4)CC3)c12 | 92%
CCCCN(CCCC)CCCn1c(-c2ccccc2)ccc1-c1ccccc1 | 76%
CN1CCN(CCCOc2cccc3nc(Nc4ccc(Cl)c(F)c4)ccc23)CC1 | 40.1%
COc1cccc(/C=N/NC(=O)c2ccccc2Nc2ccnc(C(F)(F)F)c2)c1O | 14.3%
COc1cc2nc(N3CCCC3)nc(NCc3ccccc3)c2cc1OC | 76%
COc1cc2c(cc1-c1c(C)noc1C)ncc1nc(-c3ccccn3)n([C@H](C)COC(F)F)c12 | 39%
COc1cccc(-c2nc3sccn3c2-c2ccnc(NCCCNS(=O)(=O)c3c(Cl)cccc3Cl)c2)c1 | 60.3%
N#Cc1c(-c2ccc(Cl)cc2)nc(NN=Cc2ccco2)nc1N1CCOCC1 | 78.9%
O=C(Nc1cccc2[nH]c(C(F)(F)F)nc12)c1ccc(-n2cnnn2)cc1 | 98.1%
CC1CCNC(C)C1 (stereo unspecified) | 112%
CCN(CC)c1ccc(-c2cc(-c3cc(OC)c(OC)c(OC)c3)nc(N3CCOCC3)c2C#N)cc1 | 21.5%

tested on: 786-0 renal; experiment: as above; conditions: 10 µM unless noted

SMILES | growth
C=CC(=O)Nc1cccc(-c2nc(SC)nc(NCc3ccccc3)c2C#N)c1 | 66%
COC(=O)c1ccc2oc(NC(=O)c3ccc(Nc4ccc([N+](=O)[O-])cc4C)c([N+](=O)[O-])c3)nc2c1 | 99.8%
COc1cc(/C=C/c2cc(/C=C/c3ccc(O)c(OC)c3)n(-c3c(Cl)cccc3Cl)c(=O)n2)ccc1O | 29.7%
CSc1nc(Nc2cccc(NC(=O)CCl)c2)c(C#N)c(-c2cccc([N+](=O)[O-])c2)n1 | 73.2%
CC(C)(C)N1CCC1CN (stereo unspecified) | 96.4%
Cc1ccc(NC(=O)/C=C/c2ccccc2)c(C(N)=O)c1 | 60.7%
COc1ccc(-n2nc(C)c3c(Nc4ccc(NC(=O)Nc5cccc(C(F)(F)F)c5)cc4)ncnc32)cc1 | -47.4% (active)
O=C1OCC2=C1C(c1ccncc1)c1cc3c(cc1N2CCO)OCO3 (stereo unspecified) | 112%
C#Cc1cccc(NC(=O)c2ccccc2NC(=O)C=C)c1 | 89.9% [8.25 µM]
CCOc1cc2ncc(C#N)c(Nc3ccc(F)c(Cl)c3)c2cc1NC(=O)CC1CCSS1 (stereo unspecified) | 12.1%
CN(Cc1cc(Cl)cc(Cl)c1O)Cc1cc(Cl)cc(Cl)c1O | 94.7%
CC(=O)O[C@H]1[C@@H]2OC(=O)C(CSc3ccccc3)[C@@H]2C[C@H]2O[C@]2(C)CC/C=C(\C)CCC[C@@H]1C (stereo partly specified) | 61.4%
COc1ccc(/C=N/C2=C(C#N)C(c3ccc(N(C)C)cc3)c3ccc4ccccc4c3O2)cc1 (stereo unspecified) | 83.1%
C[n+]1ccccc1/C=C/c1ccc2cccc(O)c2n1 | 104%
Cc1nn(-c2ccc(F)cc2)c2ncnc(Oc3ccc(NC(=O)Nc4ccc(Cl)c(C(F)(F)F)c4)cc3)c12 | 106%
COc1ccc(C(=O)c2sc3nc(C)cc(C)c3c2N)cc1OC | 99.5%
C=CC(=O)Nc1cccc(-c2nc(SC)nc(Nc3ccccc3OC)c2C#N)c1 | 11.6%
Nc1nc2ncc(CCNc3ccc(C(=O)O)cc3)nc2c(=O)[nH]1 | 104%
CCCSc1ccc2nc(NC(=O)OC)[nH]c2c1 | 31%

SMILES | growth
CCCc1cc(=O)n2c(C(=O)Nc3ccc(F)cc3)c(C(=O)Nc3ccc(F)cc3)sc2n1 | 17.6% [30 µM]
O=C(/C=C/c1ccccc1)c1ccc(O)c(CN2CCN(c3cc4c(cc3F)c(=O)c(C(=O)O)cn4C3CC3)CC2)c1 | 23.9%
CCOC(=O)c1sc2nc(-c3cccc(OC)c3)nc(N3CCOCC3)c2c1C | 92.8%
CCCCCCCCCCCCC[N+](C)(C)Cc1ccccc1 | -56.1% (active)
CCCOc1ccc2nc(NC(=O)OC)[nH]c2c1 | 32.6%
Nc1n[nH]c2ccc([C@@H]3Nc4ccc5cn[nH]c5c4[C@H]4C5CCC(C5)[C@@H]34)cc12 (stereo partly specified) | 38.4%
O=c1nc2oc3ccc4ccccc4c3cc-2s1 | 23%
COC(=O)c1cccc(NC(=O)c2ccc(-c3cccc(N)c3)o2)c1 | 109%
CCOC(=O)c1c(C)oc2ncnc(N3CCN(C(=S)Nc4ccccc4)CC3)c12 | 97.8%
CCCCN(CCCC)CCCn1c(-c2ccccc2)ccc1-c1ccccc1 | 72.7%
CN1CCN(CCCOc2cccc3nc(Nc4ccc(Cl)c(F)c4)ccc23)CC1 | 64.1%
COc1cccc(/C=N/NC(=O)c2ccccc2Nc2ccnc(C(F)(F)F)c2)c1O | -2.01% (active)
COc1cc2nc(N3CCCC3)nc(NCc3ccccc3)c2cc1OC | 78.6%
COc1cc2c(cc1-c1c(C)noc1C)ncc1nc(-c3ccccn3)n([C@H](C)COC(F)F)c12 | 50.4%
COc1cccc(-c2nc3sccn3c2-c2ccnc(NCCCNS(=O)(=O)c3c(Cl)cccc3Cl)c2)c1 | 70.4%
N#Cc1c(-c2ccc(Cl)cc2)nc(NN=Cc2ccco2)nc1N1CCOCC1 | 74%
O=C(Nc1cccc2[nH]c(C(F)(F)F)nc12)c1ccc(-n2cnnn2)cc1 | 106%
CC1CCNC(C)C1 (stereo unspecified) | 106%
CCN(CC)c1ccc(-c2cc(-c3cc(OC)c(OC)c(OC)c3)nc(N3CCOCC3)c2C#N)cc1 | 0.298% (active)
